Measured values taken from PubChem BioAssay (NCATS).
Results filed as inconclusive are left out. Where a call stands in place of a potency, no number is given. Calls of active or inactive are those of the source. Calls come from the whole dose curve; as a rule, active = well fitted curve in the direction sought with a large enough effect; inconclusive = small, poorly fitted or top-dose-only effect, or another doubt; inactive = no such curve, though single readings can be large; an effect the other way counts as inactive or inconclusive.

Experiments:
[1] = qHTS of pediatric cancer cell lines to identify multiple opportunities for drug repurposing: Primary screen for U-2 OS cells (AID 1347096); note: nearly all actives have a fitted effect of over 50% in size
Outline: (§1)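 Viability after 48 h compound treatment at 37C, 500-1,000 cells/well, read as ATP luminescence with CellTiter-Glo. Primary screens used 11-point (MIPE, 0.78 nM-46 µM) or 8-point (NPC, 0.59 nM-46 µM) final concentrations; follow-up screens used 11-point dilutions.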

[2] = qHTS of pediatric cancer cell lines to identify multiple opportunities for drug repurposing: Primary screen for NB1643 cells (AID 1347099); note: nearly all actives have a fitted effect of over 50% in size; note: potency is the fitted concentration of half-maximal effect
Outline: (§2)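 Readout: CellTiter-Glo luminescence, 48 h treatment. Controls DMSO (neutral) and bortezomib 2.3 µM final (positive). Potency and efficacy taken from primary-screen concentration-response curves.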

[3] = qHTS of pediatric cancer cell lines to identify multiple opportunities for drug repurposing: Primary screen for BT-12 cells (AID 1347101); note: nearly all actives have a fitted effect of over 25% in size; note: potency is the fitted concentration of half-maximal effect
Outline: (§3)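 Cells (500-1,000/well) rested 5 h, then received compounds for 48 h; metabolically active cells were measured by CellTiter-Glo luminescence. Final concentrations spanned up to 46 µM (MIPE, 11-point) or 0.59 nM-46 µM (NPC, 8-point) in primary screens, 11-point in follow-ups.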

[4] = qHTS of pediatric cancer cell lines to identify multiple opportunities for drug repurposing: Primary screen for SK-N-SH cells (AID 1347098); note: nearly all actives have a fitted effect of over 65% in size; note: potency is the fitted concentration of half-maximal effect
Outline: as §3

[5] = qHTS of pediatric cancer cell lines to identify multiple opportunities for drug repurposing: Primary screen for Saos-2 cells (AID 1347097); note: potency is the fitted concentration of half-maximal effect; nearly all actives have a fitted effect of over 40% in size
Outline: as §2

[6] = qHTS of pediatric cancer cell lines to identify multiple opportunities for drug repurposing: Primary screen for LAN-5 cells (AID 1347100); note: potency is the fitted concentration of half-maximal effect
Outline: as §1

[7] = qHTS of pediatric cancer cell lines to identify multiple opportunities for drug repurposing: Primary screen for Rh18 cells (AID 1347102); note: nearly all actives have a fitted effect of over 65% in size
Outline: as §1

[8] = qHTS of pediatric cancer cell lines to identify multiple opportunities for drug repurposing: Primary screen for BT-37 cells (AID 1347094); note: potency is the fitted concentration of half-maximal effect
Outline: as §2

[9] = qHTS of pediatric cancer cell lines to identify multiple opportunities for drug repurposing: Primary screen for NB-EBc1 cells (AID 1347095); note: potency is the fitted concentration of half-maximal effect
Outline: as §2

For `CCCC(=O)c1cc(O)c(O)cc1O`, the Potency [1] was “inactive”, the Potency [2] was “inactive” and the Potency [3] was “inactive”.

With `CCOC(=O)C1=C(C)NC(C)=C(C(=O)OCC)C1c1ccccc1/C=C/C(=O)OC(C)(C)C` the Potency [4] was 27.3 µM (active).

For `CCCN(CCC)C(=O)C(CCC(=O)OCCCN1CCN(CCOC(=O)Cc2c(C)n(C(=O)c3ccc(Cl)cc3)c3ccc(OC)cc23)CC1)NC(=O)c1ccccc1` (centres undefined), the Potency [1] was “inactive”, the Potency [2] was “inactive” and the Potency [3] was “inactive”.

With `CC(NCCC(c1ccccc1)c1ccccc1)c1ccccc1` (centres undefined) the Potency [5] was 26.6 µM (active), the Potency [4] was 27.3 µM (active) and the Potency [6] was 23.7 µM (active). For the same compound, the Potency [3] was 27.6 µM (active).

In the case of `COc1ccc([C@@H]2Sc3ccccc3NC(=O)[C@@H]2O)cc1`, the Potency [1] is reported as “inactive”, the Potency [2] is reported as “inactive” and the Potency [7] is reported as “inactive”.

In the case of `O=[N+]([O-])c1ccc(O)c2ncccc12`, the Potency [8] is reported as 15.5 µM (active), the Potency [9] is reported as 2.37 µM (active) and the Potency [4] is reported as 3.44 µM (active). For the same compound, the Potency [2] was 1.88 µM (active), the Potency [6] was 3.76 µM (active) and the Potency [3] was 5.5 µM (active).

For `O=C(c1cc(O)c(O)c(O)c1)c1ccc(O)c(O)c1O`, the Potency [9] was “inactive”, the Potency [5] was 26.6 µM (active) and the Potency [2] was “inactive”. For the same compound, the Potency [7] was “inactive”.

In the case of `CCN(CC)CCOc1ccc(/C(=C(\Cl)c2ccccc2)c2ccccc2)cc1`, the Potency [5] is reported as 26.6 µM (active), the Potency [4] is reported as 30.7 µM (active) and the Potency [6] is reported as 18.8 µM (active). For the same compound, the Potency [3] was 15.5 µM (active).

In the case of `Nc1ccc2c(c1)CN1C(=O)c3ccccc3C1=N2`, the Potency [9] is reported as 0.651 µM (active).

In the case of `C=CCNc1nc(NCC=C)nc(N2CCN(C(c3ccc(F)cc3)c3ccc(F)cc3)CC2)n1`, the Potency [9] is reported as “inactive”, the Potency [1] is reported as “inactive” and the Potency [4] is reported as “inactive”. The Potency [2] was “inactive” and the Potency [6] was “inactive”.
